Measurements from PubChem BioAssay AID590 (National Center for Advancing Translational Sciences (NCATS), 2007).
Among all 59,000 compounds or so, about 6,500 (11%) were called active. Roughly 15% stayed inconclusive and do not appear here. No stated cut-off is given here; in the data, active means max dye-equivalent concentration above about 10 nM; inconclusive means mostly about 1.1 nM to 9.6 nM; inactive means weaker than that. Shown is part of a subset that was picked to be rich in actives.

Test: qHTS Assay for Spectroscopic Profiling in A350 Spectral Region
Conditions: Compound autofluorescence, 340/450 nm, Alexa 350 dye-equivalents; stronger effect = higher value

Max dye-equivalent concentration, inactive:
CN1CCN(S(=O)(=O)c2ccc(NC(=O)C3CCCO3)cc2)CC1 (centres undefined)
O=c1cc(CSc2ccc(Cl)cc2)nc(N2CCOCC2)[nH]1
COC(=O)[C@@H](NC(=O)NCc1cccc(OC)c1)C(C)C
COc1ccccc1Nc1ncc(C(C)=O)c(C)n1
COC(=O)c1c(NC(=O)CSc2nncs2)sc2c1CCCCC2
CN1CCN(C(=O)c2ccc(NS(=O)(=O)c3ccccc3)cc2)CC1
Cc1cc(C)n2nc(C(=O)Oc3ccc4c(c3)OCO4)nc2n1
O=C(O)c1nn(-c2ccc(Cl)cc2)c2c1C(=O)c1ccccc1C2=O
C=CCC(NCCCO)c1cccc(OC)c1OC (centres undefined)
COc1ccc(-c2nc3n(c2Br)CCC3)cc1
CCCCNC(=O)CSc1nnc(-c2ccco2)n1C
CSc1ccc(S(=O)(=O)Nc2cccc(F)c2)cc1
Cc1cc(OCC(=O)O)c(Cl)cc1Cl
O=C(c1cc(C(F)(F)F)cc(C(F)(F)F)c1)N1CCC2(CCCN(Cc3ccncc3)C2)CC1
Cc1ccc(-c2csc3nnc(SCC(=O)NCc4ccco4)n23)cc1
COc1cccc(Cn2c(=O)c(-c3ccccc3)nc3cnc(OC)nc32)c1
Cc1ccccc1CSc1nnc(-c2ccccn2)n1N
CC(=O)c1ccc(N2C(=NC(=O)C(C)C)SC3CS(=O)(=O)CC32)cc1 (centres undefined)
CCOC(=O)c1c(CN2CCOCC2)n(-c2ccccc2)c2ccc(O)cc12
Cn1c(CCN2CCCCCC2)nc2cc(NC(=O)Nc3ccccc3)ccc21
Cn1c(=O)c2c(ncn2CC(=O)N2CCN(c3ccccc3)CC2)n(C)c1=O
Cc1cc(Cl)c(S(=O)(=O)Nc2ccc3c(c2)OCCO3)cc1OCC(N)=O
CCCCn1nnnc1NCc1cc(OC)c(OC)c(OC)c1
CCC1=C(C(=O)OC)C(c2cc(OC)ccc2OC)C(C#N)=C(N)O1 (centres undefined)
O=C(OCC(=O)N1CCCC1)c1ccco1
c1nc(COc2nsnc2N2CCOCC2)cs1
Clc1ccc(C=Nc2ccc3c(c2)Cc2ccccc2-3)c(Cl)c1
CCOc1ccc2c(c1)cc(CN(C(=O)CC)C1CCCCC1)c1nnnn12
C=C(Br)CN1CCN(CC(=C)Br)CC1
Cc1nc(C)c(C(=O)Nc2ccc(C)c(F)c2)o1
CC(C[N+](C)(C)C)OC(N)=O (centres undefined)
CCC(=O)Nc1nc2ccccc2n1Cc1ccccc1C
CCOC(=O)c1[nH]cnc1C(=O)NC1CCCCC1
O=C(CN(Cc1ccccc1)C(=O)c1ccc2c(c1)OCCO2)NCc1ccc2c(c1)OCO2
O=C1CC(c2cccc(F)c2)C2=C(CCCC2=O)N1 (centres undefined)
CC(C)c1cc(CN(C)C)c(O)c(C(C)(C)C)c1
COc1ccc(N2CCN(C3CC(=O)N(c4ccc5c(c4)OCCO5)C3=O)CC2)cc1 (centres undefined)
Cc1ccc2nc(NC3=NCN(CCc4ccccc4)CN3)nc(C)c2c1
COCCn1nnnc1CN1CCC(NC(=O)Nc2cccc(OC)c2)CC1
CC(C)CSC[C@@H]1O[C@H](n2cnc3c(N)nccc32)[C@H](O)[C@@H]1O
Cc1c(C(=O)OCc2cc(=O)n3cc(Br)ccc3n2)oc2ccccc12
COC(=O)c1ccc(CSc2ccccc2C)o1
CCC(=O)Nc1sc(C(=O)N2CCCCC2)c(C)c1C#N
COc1ccc(-c2nc(-c3ccccc3)no2)c(OC)c1
CC(=O)c1cc(C#N)c(SCC(=O)C(C)(C)C)nc1C
O=C(O)[C@@H](O)Cc1ccccn1
CCN(c1ccccc1)S(=O)(=O)c1cccc(C(=O)O)c1
CC1CN(C2CCCCC2)c2nc3c(c(=O)n(C)c(=O)n3C)n2C1 (centres undefined)
CCC(=O)c1ccc(OCC(O)CN2CC(C)OC(C)C2)cc1 (centres undefined)
CCCCC(CCC(=O)Nc1ccc(C(=O)OCC)cc1)C(=O)O (centres undefined)
c1coc(CNc2ncnc3ccccc23)c1
COc1ccc(-n2c(C)cc(C(=O)CSc3nnc(-c4cccs4)o3)c2C)cc1
Cc1nnc(SCC(N)=O)n1CC1CCCO1 (centres undefined)
CC(c1ccccc1)n1c(NCCCn2ccnc2)nc2c1c(=O)[nH]c(=O)n2C (centres undefined)
Cc1cccc2cc(CN(Cc3cccs3)C(c3nnnn3C3CCCC3)C(C)C)c(=O)[nH]c12 (centres undefined)
COCCNc1ncnc2ccc(-c3cccnc3)cc12
COc1ccc2oc(=O)c(C(=O)N3CCCc4ccccc43)cc2c1
COC(=O)COc1ccc(S(=O)(=O)Nc2ccc(NC(C)=O)cc2)cc1
COCCCNC(=O)c1ccc2c(c1)ncn2-c1ccccc1OC
CC(C)(C)n1nnnc1C(c1cccs1)N(Cc1cccnc1)CC1CCCO1 (centres undefined)
CC(C)C[C@H](NC(=O)[C@@H]1O[C@H]1C(=O)O)C(=O)NCCCCN=C(N)N
CCOC(=O)CSc1nnc(CNc2ccc(F)cc2)o1
CCCN1Cc2cccc(C(=O)NCc3ccccc3)c2C1=O
O=c1ccc2cc(S(=O)(=O)N3CCN(c4ccccc4)CC3)ccc2o1
COc1cccc(NC(=O)C2CCCN2C(=O)OCc2ccccc2)c1 (centres undefined)
COC(=O)COc1ccc(S(=O)(=O)N2CCOCC2)cc1
COc1ccc(CCN(C)CCN2C(=O)c3ccccc3C2=O)cc1OC
Clc1ccc(Nc2nc(-c3cccs3)cs2)nc1
CCCC1C(c2ccccc2)C(C#N)(C#N)C2(C#N)CC1(N)NC2=O (centres undefined)
Cc1cc(C)c(C#N)c(SCS(=O)c2ccc(C(C)(C)C)cc2)n1 (centres undefined)
Cc1ccc2[nH]c(=O)c(-c3nc4c(C)cccn4c3NCc3ccco3)cc2c1
C[C@@H]1CC[C@H]2[C@H](C)[C@H]3[C@H](C[C@H]4[C@@H]5CC=C6C[C@@H](O)CC[C@@]6(C)[C@@H]5C[C@@H](O)[C@]34C)N2C1
N#CNC1=NCN(CCc2ccccc2)CN1
Cc1ccc(Cc2nc(-c3cccc(C)c3)no2)cc1
CN1CCN(c2ncncc2-c2ccc(C(=O)N(C)C)cc2)CC1
COc1ccccc1CN1CC2(CCN(S(=O)(=O)c3ccccc3)CC2)C1
Cc1ccc2nc(CC(=O)c3ccc4ccccc4c3)c(=O)[nH]c2c1
COc1ccc2[nH]cc(CCNc3ncnc4ccc(-c5ccccc5CN(C)C)cc34)c2c1
Cc1ccc(-c2ccc(=O)n(CC(=O)NCCCN3CCCCC3)n2)cc1
CCCC(=O)Nc1nnc(CC(=O)OCC)s1
COc1ccccc1-c1nc(NCc2cccs2)c2ccccc2n1
CO[C@@H]1/C=C\O[C@]2(C)Oc3c(C)c(O)c4c(O)c(c(CN(C)C)c(O)c4c3C2=O)NC(=O)/C(C)=C\C=C[C@@H](C)[C@@H](O)[C@H](C)[C@@H](O)[C@H](C)[C@H](OC(C)=O)[C@@H]1C
O=C(C1CCCO1)N(Cc1ccccc1)c1ccccc1 (centres undefined)
CC(=O)Nc1ccc(S(=O)(=O)Nc2nc3n(n2)C(c2ccccc2)CC(=O)N3)cc1 (centres undefined)
Cc1cc(O)ccc1-c1cnc2ccccc2n1
Cc1ccc(S(=O)(=O)c2nc(NCCCn3ccnc3)sc2Cl)cc1

Max dye-equivalent concentration, active:
CS(=O)(=O)N(Cc1nc2sc3c(c2c(=O)[nH]1)CCCC3)C1CCCCC1 44 nM
CCCN(CCC)CCNC(=O)c1cc2c(C)nc3ccccc3c2o1 18 nM
CN1c2ccccc2-c2nc3ccccc3n2C1c1ccco1 (centres undefined) 3400 nM
CCc1cc(=O)oc2cc(C)cc(OC(C)C(=O)O)c12 (centres undefined) 110 nM
CCCn1c(O)c(CN2CCCC(C)C2)c(C)c(C#N)c1=O (centres undefined) 19 nM
CS(=O)(=O)N(CC(=O)NCc1ccco1)c1ccc2c(c1)OCO2 29 nM
COc1ccc2oc(=O)c(C(=O)N3CCN(c4ccccc4F)CC3)cc2c1 41 nM
CCOC(=O)C1C(=O)C=C(c2ccc(OC)cc2)CC1c1ccco1 (centres undefined) 11 nM
CCNc1ncc2ncc(=O)n(CCc3ccccc3)c2n1 89 nM
Fc1ccc2nc(-c3ccccc3)nc(SCc3nnc(-c4ccccc4)o3)c2c1 38 nM
CCOc1ccc2nc(N3CCCN(C(=O)Nc4ccccc4C)CC3)c(C#N)cc2c1 16 nM
CCOc1ccc(CCNC(=O)C2CCN(c3ccc(N4CCOCC4)nn3)CC2)cc1OCC 560 nM
CCOC(=O)Cc1c(C)nc2c(C#N)c(C)nn2c1C 11 nM
c1ccc2c(Nc3ccncc3)nc(-c3ccc4c(c3)OCO4)nc2c1 11 nM
CC(C)CCNc1nc(N2CCCC2)c2c(c1C#N)CCN(C)C2 33 nM
CCC(c1nnnn1Cc1ccco1)N(Cc1cc2cc(OC)ccc2[nH]c1=O)C1CCCCC1 (centres undefined) 21 nM
Cc1nc2ccc(NC(=O)N3CCC(c4ccccc4)C3)cc2nc1C (centres undefined) 410 nM
CC1(C)CC(=O)c2cc(OCC(=O)NCC3CCCO3)ccc2O1 (centres undefined) 1600 nM
Cc1noc(C)c1C(=O)OCC(=O)/C=C1\N(C)c2ccccc2C1(C)C 210 nM
CC(C)Cc1nc(N2CCOCC2)c(C#N)c2c1CCC2 62 nM
CCOC(=O)c1sc(/N=C/Nc2nc(C)c(C(=O)OCC)s2)nc1C 10 nM
CCCCOC(=O)c1[nH]c(C)c(C(=O)OC)c1C 450 nM
COCCn1c(=O)c(-c2ccc(OC)cc2)nc2cnc(Oc3cccc(Cl)c3)nc21 13 nM
